Test [1] is described as follows: Stat Signaling Pathway (AID 446).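 Further: ME-180 cervical cancer cells given 40 pM IL-6 alongside compound; SIE-controlled beta-lactamase reporter measured as 460/530 nm FRET emission ratio; on the % scale 0 is the no-effect control and ±100 the full control effect.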 The procedure, abridged: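 Overnight-plated ME-180 cells bearing a STAT Inducible Element beta-lactamase reporter; 5 h co-exposure to compound and 40 pM IL-6; values normalized to 300 pM IL-6 and 125 nM JAK inhibitor controls.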
Test [2] concerns the target Glucocorticoid receptor (Homo sapiens) (UniProt P04150). In words: GR-GFP Redistribution (AID 450;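 active means compounds whose dose series gives a full or clear partial fitted curve of increased nuclear translocation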; further: potency means the concentration at half of the fitted maximal effect). The settings on record: U2OS GR-GFP nuclear translocation, laser cytometry, 2 h.
Test [3] in a line: AP1 Signaling Pathway (AID 357).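 Further: ME-180 reporter cells stimulated with EGF at its EC50 level; on the % scale 0 is the no-effect control and ±100 the full control effect.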 The settings on record: ME-180 (cervical carcinoma) AP-1-bla reporter, EGF-induced, beta-lactamase ratio, 5 h. A digest of the protocol:
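Modulation of EGF-driven AP-1 transcription was assessed with a beta-lactamase reporter in ME-180 cells. Compound and EC50 EGF were co-incubated 5 hours at 37 °C before 2.5-hour CCF4 loading at room temperature and dual-emission reading.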

Test [4] is described as follows: NFAT Signaling Pathway (AID 444).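 Further: carbachol stimulus at about its EC50 of 1 µM final; on the % scale 0 is the no-effect control and ±100 the full control effect.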 Conditions: Jurkat NFAT-bla M1, carbachol, beta-lactamase ratio, 5 h. A digest of the protocol: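 Jurkat cells with NFAT-driven β-lactamase reporter and co-expressed M1 receptor, stimulated with carbachol (final 1 uM, ~EC50), compound titration, 5 h at 37 °C. CCF4 loaded 1 h at RT; 460/530 nm ratio gave %activity and AC50.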
The target of test [5] is Glucocorticoid receptor (Homo sapiens) (UniProt P04150). Kind of test: GR-EFC Redistribution (AID 451; calls by dose curve; further: potency means the concentration at half of the fitted maximal effect). The settings on record: CHO-K1 GR-EFC translocation, beta-gal luminescence, 2 h. A digest of the protocol:
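CHO-K1 cells expressing nuclear EA and GR-ED fragments of b-gal; compounds titrated up to 46 uM final, 2 h at 37 C. GR nuclear translocation read as complemented b-gal luminescence after 1 h RT detection.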

Test [6] concerns the target Cytochrome P450 1A2 (Homo sapiens) (UniProt P05177). In words: p450-cyp1a2 (AID 410; calls by dose curve; further: potency means the concentration at half of the fitted maximal effect;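 on activity change, negative = inhibition: -100% = full effect of reference inhibitor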). The procedure, abridged: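 Luminescent demethylation readout: Luciferin-ME (100uM, equal to Km) turned over by 20nM CYP1A2 for 60 min at room temperature after NADPH regeneration addition, following 10 min compound preincubation. Normalization used 57 uM furafylline as full inhibition.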

Test [7] addresses Mitogen-activated protein kinase 10 (Mus musculus) (UniProt Q61831). Kind of test: JNK3 AlphaScreen Assay (AID 530).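 Further: kinase came from lysate of stimulated human HepG2 cells; signal reports phosphorylation of biotinylated GST-cJun 1-79 at Ser73 with 10 µM ATP; on the % scale 0 is the no-effect control and ±100 the full control effect.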 A digest of the protocol:
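Activity was read by AlphaScreen after JNK3-containing HepG2 lysate (cytokine pre-activated) phosphorylated biotinylated GST-cJun with 10 uM ATP at room temperature. Phospho-Ser73 cJun antibody with Protein-A acceptor beads provided detection.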

A short description of test [8]: Cell Viability - BJ (AID 421; calls by dose curve;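 further: potency means the concentration at half of the fitted maximal effect; cells exposed to compound for 40 hours at 37 °C before readout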). Conditions: BJ fibroblast viability, qHTS. A digest of the protocol:
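Quantitative HTS: ATP depletion in BJ cells after 40 hr compound exposure in complete culture medium, detected with CellTiter-Glo; AC50 from standard Hill fits.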

Test [9] is described as follows: Cell Viability - Jurkat (AID 426;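 active means dose-dependent loss of cell ATP signal giving a full or clear fitted curve, ranked by lower potency value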;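 further: potency means the concentration at half of the fitted maximal effect; cells exposed to compound for 40 hours at 37 °C before ATP read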). The settings on record: qHTS. A digest of the protocol: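 Cytotoxicity taken as drop in cellular ATP (CellTiter-Glo luminescence, 20 min room temperature) after 40 hr, 37C treatment of 5000 Jurkat Clone E6-1 cells per well; concentration-response fitted with Hill equation for AC50.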
Test [10] is described as follows: Cell Viability - Hek293 (AID 427;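 active means compounds whose dose-response curve shows a full or clear partial loss of cell viability, called from curve shape rather than a numeric limit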;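 further: potency means the concentration at half of the fitted maximal effect; cells exposed to compound for 40 hours at 37 °C before reading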). The settings on record: qHTS. The procedure, abridged:
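AC50 values derive from Hill-modelled concentration-response of ATP-based luminescence, normalized between DMSO-only and 100 uM tamoxifen controls. Cells were exposed in complete culture medium for 40 hr at 37 °C before detection.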

Test [11] is described as follows: Cell Viability - HepG2 (AID 433; calls by dose curve; further: potency means the concentration at half of the fitted maximal effect). The settings on record: qHTS. The procedure, abridged:
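HepG2 hepatocellular carcinoma cells (1500/well) were treated with compounds for 40 h at 37 °C in complete medium; intracellular ATP was read by CellTiter-Glo luminescence. Data were normalized to DMSO and 100 uM tamoxifen, and AC50 came from Hill fits.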

A short description of test [12]: Cell Viability - MRC5 (AID 434; calls by dose curve;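 further: potency means the concentration at half of the fitted maximal effect; potency reflects cytotoxicity seen as loss of intracellular ATP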). The settings on record: MRC5 lung fibroblast viability, qHTS. The procedure, abridged:
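ATP luminescence read-out (CellTiter-Glo, 20 min RT) after 40 hr, 37 °C compound exposure of 1500 MRC5 cells/well. Data normalized to DMSO (basal) and 100 uM tamoxifen (100% inhibition); AC50 from standard Hill equation.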

Test [13] can be described thus: Cell Viability - SK-N-SH (AID 435; calls by dose curve;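 further: potency means the concentration at half of the fitted maximal effect; compound exposure lasted 40 h at 37 °C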). Conditions: SK-N-SH neuroblastoma cell viability qHTS. The procedure, abridged: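 SK-N-SH human neuroblastoma cells (1500/well) were exposed to compounds in complete medium for 40 h at 37 °C, and intracellular ATP was then measured by CellTiter-Glo luminescence. AC50 was taken from Hill fits, normalized to DMSO and 100 uM tamoxifen.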

Test [14] is described as follows: Cell Viability - N2a (AID 540; active means well fitted curve in the direction sought with a large enough effect; an effect the other way counts as inactive or inconclusive;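 further: plate controls were DMSO alone for no effect and tamoxifen control for full effect; nearly all actives have a fitted effect of over 45% in size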). A digest of the protocol: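 CellTiter-Glo ATP luminescence, read 20 min after reagent at room temperature, reported viability following 40 h compound treatment at 37 °C. N2a mouse neuroblastoma cells seeded 1500/well; Hill equation gave AC50.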
Test [15] is described as follows: Cell Viability - NIH 3T3 (AID 541; active means well fitted curve in the direction sought with a large enough effect; an effect the other way counts as inactive or inconclusive;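 further: plate controls were DMSO alone for no effect and tamoxifen positive control for full effect; nearly all actives have a fitted effect of over 25% in size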). A digest of the protocol: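 Intracellular ATP (CellTiter-Glo luminescence, 20 min at room temperature) measured after 40 hr compound exposure at 37 °C of 1000 NIH 3T3 mouse fibroblasts/well in complete medium; AC50 derived by Hill-equation modelling of qHTS concentration-response curves.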
A short description of test [16]: Cell Viability - HUV-EC-C (AID 542; active means well fitted curve in the direction sought with a large enough effect; an effect the other way counts as inactive or inconclusive; further: on the % scale 0 is the no-effect control and ±100 the full control effect; nearly all actives have a fitted effect of over 35% in size). The procedure, abridged:
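CellTiter-Glo luminescence measured ATP loss in HUV-EC-C cells (1000/well) after 40 hr compound exposure at 37 °C, in complete culture medium. Concentration-response data were Hill-fitted to give AC50.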

The nature of test [17]: Cell Viability - SH-SY5Y (AID 544; active means well fitted curve in the direction sought with a large enough effect; an effect the other way counts as inactive or inconclusive;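 further: 0% = DMSO alone and -100% = 100 µM tamoxifen; nearly all actives have a fitted effect of over 55% in size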). A digest of the protocol: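 Cytotoxicity measured via ATP-dependent luciferase luminescence (CellTiter-Glo) following 40 h, 37 °C exposure of 1500 SH-SY5Y cells per well. Concentration-response data were fitted with the standard Hill equation to give AC50.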
Test [18] can be described thus: Cell Viability - Renal Proximal Tubule (AID 545; active means well fitted curve in the direction sought with a large enough effect; an effect the other way counts as inactive or inconclusive;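 further: 0% = DMSO only and -100% = 100 µM tamoxifen; nearly all actives have a fitted effect of over 40% in size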). The procedure, abridged: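 Primary rat renal proximal tubule cells (1000/well) were treated with compounds for 40 hr at 37 °C in complete medium. Intracellular ATP was measured by CellTiter-Glo luminescence, and AC50 values came from Hill-equation fits of concentration-response data.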

For 16 compounds, outcome, Potency and activity change, negative = inhibition results are on record in PubChem BioAssay (NCATS).

Each structure is given as a SMILES string. Several values for one entry are separate records, joined by “and”; a condition that tells them apart may be missing. Identical values can stand only once. Results filed as inconclusive are left out. Some structures have more than one record in an assay (separate samples or runs), and their calls can disagree. Activity calls are given as the source filed them. Unless noted, the call rests on the fitted dose curve; in most records, active means well fitted curve in either direction with a large enough effect (not every such curve was filed as active); inconclusive means small, poorly fitted or top-dose-only effect, or another doubt; inactive means flat fitted curve, though single readings scatter.

Chain of Cytochrome P450 1A2 (Homo sapiens) (P05177 whole entry, looked up): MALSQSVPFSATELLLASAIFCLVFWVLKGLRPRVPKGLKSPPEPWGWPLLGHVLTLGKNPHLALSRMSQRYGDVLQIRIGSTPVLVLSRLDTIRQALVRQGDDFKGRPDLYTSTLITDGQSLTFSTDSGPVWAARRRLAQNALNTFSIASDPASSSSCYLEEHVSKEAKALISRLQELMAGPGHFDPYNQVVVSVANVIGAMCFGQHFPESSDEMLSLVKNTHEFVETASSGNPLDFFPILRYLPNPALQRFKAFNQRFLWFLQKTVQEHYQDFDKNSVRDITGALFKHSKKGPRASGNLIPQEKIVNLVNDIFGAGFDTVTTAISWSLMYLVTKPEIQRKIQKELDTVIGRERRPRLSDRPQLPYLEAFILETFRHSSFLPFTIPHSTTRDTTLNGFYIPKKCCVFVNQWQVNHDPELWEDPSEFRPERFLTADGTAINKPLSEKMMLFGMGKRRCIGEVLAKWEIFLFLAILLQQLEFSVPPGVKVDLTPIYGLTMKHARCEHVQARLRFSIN
Chain of Glucocorticoid receptor (Homo sapiens) (P04150 whole entry, looked up, the tested form may be a part): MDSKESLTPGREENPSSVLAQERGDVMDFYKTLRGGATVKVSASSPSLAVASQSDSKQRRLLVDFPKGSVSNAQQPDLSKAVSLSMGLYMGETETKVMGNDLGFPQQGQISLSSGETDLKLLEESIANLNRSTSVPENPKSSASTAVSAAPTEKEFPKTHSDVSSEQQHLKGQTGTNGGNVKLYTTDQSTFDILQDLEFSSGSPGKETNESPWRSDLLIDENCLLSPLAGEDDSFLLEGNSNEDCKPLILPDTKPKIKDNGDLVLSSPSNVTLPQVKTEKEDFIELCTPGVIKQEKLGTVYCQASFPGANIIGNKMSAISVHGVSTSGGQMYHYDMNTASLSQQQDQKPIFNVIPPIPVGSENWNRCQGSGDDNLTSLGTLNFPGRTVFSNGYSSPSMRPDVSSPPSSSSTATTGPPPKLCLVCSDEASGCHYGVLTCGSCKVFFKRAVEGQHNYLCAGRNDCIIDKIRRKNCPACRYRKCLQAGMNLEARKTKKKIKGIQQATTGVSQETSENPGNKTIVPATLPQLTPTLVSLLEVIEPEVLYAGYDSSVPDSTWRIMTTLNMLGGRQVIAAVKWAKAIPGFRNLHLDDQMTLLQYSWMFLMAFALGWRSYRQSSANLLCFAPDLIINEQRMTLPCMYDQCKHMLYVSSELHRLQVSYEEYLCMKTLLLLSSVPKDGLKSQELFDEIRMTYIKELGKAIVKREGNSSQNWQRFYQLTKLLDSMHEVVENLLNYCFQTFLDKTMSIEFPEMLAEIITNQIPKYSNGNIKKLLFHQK

`CCOC(=O)C1=C[C@]2(CC)CCCN3CCc4c(n1c1ccccc41)[C@@H]32`: in [1], the call was inactive. Also, in [2], the Potency was > 20.6 µM (inactive).

`Cc1cn[nH]c1`: the activity change, negative = inhibition in [3] (at 38 µM (top of the series)) was 13.5% (inactive); in test [4] (at 38 µM (top of the series)), -5.73% (inactive). Moreover, the result in [1] was inactive. The Potency in test [2] and in [5] was > 46 µM (inactive) in each case.

`Cc1cc2c(C(C)C)c(O)c(O)c(C=O)c2c(O)c1-c1c(C)cc2c(C(C)C)c(O)c(O)c(C=O)c2c1O`: the Potency in [6] is 15.8 µM (active); in test [2], > 20.6 µM (inactive) and > 46 µM (inactive); in test [5] it was > 20.6 µM (inactive) and > 46 µM (inactive). Moreover, the activity change, negative = inhibition in test [4] (at 17.2 µM (top of the series)) is -68.3% (active).

Take `O=NN(CCCl)C(=O)NCCCl`: the activity change, negative = inhibition in test [3] (at 38 µM (top of the series)) is 3.21% (inactive); in test [4] (at 38 µM (top of the series)), -7.61% (inactive). The Potency in test [2] and in [5] was > 46 µM (inactive) each time. For the same compound, in [7], the compound was classed as inactive.

Take `CCC(C)(C)C(=O)O[C@H]1C[C@@H](C)C=C2C=C[C@H](C)[C@H](CC[C@@H]3C[C@@H](O)CC(=O)O3)[C@H]21`: the Potency in test [2] and in test [5] was > 46 µM (inactive) each time. Besides, the compound was classed as inactive in [7].

Take `NC(=O)c1ccc(-c2nc(-c3ccc4c(c3)OCO4)c(-c3ccccn3)[nH]2)cc1`: the Potency in test [2] and in test [5] was > 46 µM (inactive) throughout. For the same compound, in test [7], the call was inactive.

Regarding `CCCC(CCC)C(=O)O`, the activity change, negative = inhibition in [3] (at 38 µM (top of the series)) is 10.8% (inactive); in test [4] (at 38 µM (top of the series)), 4.56% (inactive). Besides, the Potency result in test [6] and in [15] was “inactive” in each case. The Potency in test [8], in test [9], in test [10], in test [11], in [12] and in test [13] was > 92 µM (inactive) throughout. Besides, the Potency in test [2] and in test [5] was > 46 µM (inactive) each time. For the same compound, the result in test [1], in [7], in test [14], in test [16], in test [17] and in test [18] was inactive.

Turning to `CC(C[N+](C)(C)C)OC(N)=O` (configuration not stated), in test [3] (at 17.2 µM (top of the series)), the activity change, negative = inhibition was 1.75% (inactive). Further, the compound was called inactive in [1]. In [2], the Potency is > 20.6 µM (inactive).

Take `N#Cc1ccc(C(c2ccc(C#N)cc2)n2cncn2)cc1`: the results for the activity change, negative = inhibition in test [3] (at 17.2 µM (top of the series)) and in test [4] (at 17.2 µM (top of the series)) were -15.5% (inactive) and -8.25% (inactive), respectively. Further, the outcome in test [1] and in test [7] was inactive. Besides, the Potency in test [2] and in test [5] was > 20.6 µM (inactive) throughout.

In the case of `CCOC(=O)N1CCC(=C2c3ccc(Cl)cc3CCc3cccnc32)CC1`, the Potency in [2] is > 46 µM (inactive) and > 20.6 µM (inactive); in test [5], > 46 µM (inactive). Moreover, in test [7], the call was inactive.

For `CC(C)C[C@H](NC(=O)[C@@H](O)[C@H](N)Cc1ccccc1)C(=O)O`, the Potency result in [6] is “inactive”. For the same compound, the Potency in [2] and in test [5] was > 46 µM (inactive) each time. Further, in test [7], the call was inactive.

In the case of `CC(C)(Sc1ccc(CCN(CCCCC2CCCCC2)C(=O)NC2CCCCC2)cc1)C(=O)O`, the Potency entry in [6] is “inactive”. The Potency in test [2] and in [5] was > 46 µM (inactive) throughout. Further, the compound was classed as inactive in test [7].

Turning to `Cc1ccccc1C(OCCN(C)C)c1ccccc1` (configuration not stated), the activity change, negative = inhibition in test [3] (at 17.2 µM (top of the series)) was 14.6% (inactive); in test [4] (at 17.2 µM (top of the series)) it was -85.9% (active). The call in [1] was inactive. Further, the Potency in test [2] was > 20.6 µM (inactive).

For the compound `CCN(c1ccccc1)c1cc(NC)[n+](C)c(C)n1`, the Potency in test [6] was 31.6 µM (active); in test [2], > 46 µM (inactive); in test [5], > 46 µM (inactive). Further, the outcome in [7] was inactive.

On to `CCOC(=O)C1=C[C@@]2(CC)CCCN3CCc4c(n1c1ccccc41)[C@H]32`, for which the activity change, negative = inhibition in test [3] (at 38 µM (top of the series)) was 94.5% [activator] (active); in test [4] (at 17.2 µM (top of the series)), -3.7% (inactive); in test [4] (at 38 µM (top of the series)), 0.129% (inactive). The Potency result in test [6] was “inactive and 39.8 µM (active)”; in test [2], > 46 µM (inactive) and > 20.6 µM (inactive); in test [5], > 46 µM (inactive) and > 20.6 µM (inactive). Besides, the outcome in test [1] and in test [7] was inactive.

Turning to `NC[C@H](O)c1ccc(O)c(O)c1`, the activity change, negative = inhibition in test [3] (at 38 µM (top of the series)) was -15.3% (inactive) and -4.21% (inactive); in test [4] (at 38 µM (top of the series)) it was -7.25% (inactive) and 5.9% (inactive). The compound was classed as inactive in test [1] and in [7]. Also, the Potency in test [2] and in [5] was > 46 µM (inactive) throughout.
